# Measured values taken from PubChem BioAssay (NCATS).
# Results filed as inconclusive are left out. Entries that show only a call come without a potency. The source made the active and inactive calls. Unless noted, calls come from the whole dose curve; as a rule, active = well fitted curve in the direction sought with a large enough effect; inconclusive = small, poorly fitted or top-dose-only effect, or another doubt; inactive = no such curve, though single readings can be large; an effect the other way counts as inactive or inconclusive.
# How the values were obtained:
# [1] = target: ATP-dependent 6-phosphofructokinase (Trypanosoma brucei brucei) (UniProt O15648); assay: qHTS Assay to Find Inhibitors of T. brucei phosphofructokinase: hit validation (AID 492961);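 note: luminescence reports ADP formed as PFK phosphorylates fructose-6-phosphate with ATP; series mostly up to about 51 µM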
# In short: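 Measures ADP output of PFK (1.25 nM) at 0.1 mM ATP, 0.5 mM F6P, pH 8.0 TEA buffer with 5 mM MgCl2. No-enzyme wells define full inhibition; uninhibited enzyme wells define zero.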
# [2] = target: Ubiquitin carboxyl-terminal hydrolase 2 (Homo sapiens) (UniProt O75604); assay: qHTS Validation Assay for Inhibitors of Ubiquitin-specific Protease USP2a Using CHOP2 as the Reporter (AID 463106)
# In short: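 Readout was coupled fluorescence (Ex 485/Em 531 nm), read 60 min after adding 25 nM final Ub-CHOP2 and 25 nM reporter substrate. Beforehand, 10 nM final USP2 core had 30 min at RT with compound in pH 8.0 buffer. Curves were fitted after normalization to NEM and flagged for artifacts using time-zero reads.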
# [3] = target: DNA polymerase III PolC-type (Bacillus subtilis (strain 168)) (UniProt P13267); assay: qHTS Validation Assay for the Inhibitors of DNA Replication in Gram-Positive Bacteria (AID 485295);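 note: reconstituted holoenzyme with PolC plus beta clamp SSB and primase; PicoGreen fluorescence of double-stranded DNA made on primed circular M13 template; series mostly up to about 57 µM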
# In short: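 Primed replication of single-stranded M13Gori by a four-protein B. subtilis holoenzyme is measured at room temperature. Double-stranded product is quantified by PicoGreen fluorescence after an EDTA stop; inhibition is scaled between DMSO and EDTA controls.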
# [4] = target: Tumor susceptibility gene 101 protein (Homo sapiens) (UniProt Q99816); assay: qHTS Validation Assay for Iinhibitors of HIV-1 Budding by Blocking the Interaction of PTAP/TSG101 (AID 485342; calls by dose curve)
# In short: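 Fluorescence anisotropy measured PTAP-Tsg101 interaction. Final concentrations were 10 uM protein domain and 50 nM labeled peptide, equilibrated 20 min at room temperature.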
# [5] = target: Beta-2 adrenergic receptor (Homo sapiens) (UniProt P07550); assay: qHTS validation assay of beta-arrestin-biased ligands of beta2-adrenergic receptor (AID 485366)
# In short: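 Screening used a titration range of up to 46 microM in a beta-arrestin recruitment Tango luciferase assay. Cells in 1% FBS medium were treated 18 hr at 37 degrees C, and luminescence was normalized to %Activity.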
# [6] = target: ATP-dependent 6-phosphofructokinase (Trypanosoma brucei brucei) (UniProt O15648); assay: qHTS Validation Assay to Find Inhibitors of T. brucei phosphofructokinase (AID 485368); settings: outcome: dose series up to 57.5 µM
# In short: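 PFK-generated ADP was measured after 45 min at room temperature using ADP-Glo. The reaction contained 0.5 mM F6P and 0.1 mM ATP.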
# [7] = target: Thioredoxin reductase 1, cytoplasmic (Rattus norvegicus) (UniProt O89049); assay: qHTS Assay for Substrates of Mammalian Selenoprotein Thioredoxin Reductase 1 (TrxR1) (AID 488772);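 note: series mostly up to about 57 µM; a drop in NADPH fluorescence below the no-compound background marks a TrxR1 substrate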
# In short: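 In this dual-purpose format, potential substrates are identified from the first fluorescence read after selenite addition, not from the 8-minute delta. Rat enzyme is preincubated with NADPH and then with compound at ~22 deg C.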
# [8] = target: Thioredoxin reductase 1, cytoplasmic (Rattus norvegicus) (UniProt O89049); assay: qHTS Assay for Inhibitors of Mammalian Selenoprotein Thioredoxin Reductase 1 (TrxR1) (AID 488773);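 note: drop in NADPH fluorescence over an 8 min run after selenite addition; series mostly up to about 57 µM; nearly all actives have a fitted effect of over 40% in size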
# In short: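 Inhibition is scored from the loss of NADPH fluorescence between first and last reads of an 8-min kinetic run. Selenite (400 uM) was the substrate, added after 15 min compound preincubation at room temperature.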
# [9] = target: Flap endonuclease 1 (Homo sapiens) (UniProt P39748); assay: qHTS Validation Assay for the Inhibitors of Human Flap endonuclease 1 (FEN1) (AID 488816)
# In short: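 qHTS format: compounds and 10 nM FEN1 incubated 15 min at room temperature before adding 50 nM substrate. Cleavage followed by reads at 0 and 15 min; normalized data fitted to a four-parameter Hill curve.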
# [10] = target: M-phase phosphoprotein 8 (Homo sapiens) (UniProt Q99549); assay: qHTS Validation Assay for Inhibitors for MPP8 Chromodomain Interactions with Methylated Histone Tails (AID 488949);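 note: AlphaScreen signal from MPP8 chromodomain bound to biotinylated H3K9me3 peptide; top concentration of the series differs between compounds; nearly all actives have a fitted effect of over 55% in size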
# In short: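 Disruption of the preformed MPP8–trimethyl-H3K9 peptide complex (both 50 nM, 30 min, RT) is measured after 30 min compound exposure, using AlphaScreen proximity beads; aurintricarboxylic acid titration serves as plate control.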
# [11] = target: Chromobox protein homolog 1 (Homo sapiens) (UniProt P83916); assay: qHTS Validation Assay for Inhibitors of HP1-beta Chromodomain Interactions with Methylated Histone Tails (AID 488953);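 note: loss of AlphaScreen luminescence from HP1-beta binding biotinylated H3K9me3 peptide; series mostly up to about 110 µM; nearly all actives have a fitted effect of over 50% in size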
# In short: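 AlphaScreen proximity signal from streptavidin donor and nickel chelate acceptor beads (final 10 ug/mL) after 30 min dark incubation. Compounds had 30 min at room temperature with preformed complex of 50 nM HP1-beta and 50 nM b-H3(1-18)K9me3 in PBS pH 7.4 with 0.01% Tween-20.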
# [12] = target: Methanococcus maripaludis chaperonin (MmCpn) (UniProt Q6LX38); assay: High-Throughput Screening for Modulators of Cytosolic Chaperonin Activity: MmCpn Primary Screen (AID 488978);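 note: 50 nM MmCpn enzyme hydrolysing 30 µM ATP at 37 °C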
# In short: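 Measures ATPase turnover of the M. maripaludis chaperonin (50 nM final) against 30 uM ATP over 10 min at 37C, with compound added 5 min beforehand at room temperature. ADP is quantified by HTRF immunodetection.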
# [13] = target: Thyrotropin receptor (Homo sapiens) (UniProt P16473); assay: qHTS Assay for Antagonists of the Thyroid Stimulating Hormone Receptor (AID 488980); note: series mostly up to about 58 µM
# In short: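 Cells expressing human TSHR (HEK293) are dispensed in HBSS/HEPES containing 70 uM RO 20-1724, compound is added, then TSH at EC80 (4 nM final). Antibody in lysis buffer follows, 30 minutes at room temperature before HTRF detection.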
# [14] = target: D(1A) dopamine receptor (Homo sapiens) (UniProt P21728); assay: HTS Assay for Allosteric Agonists of the Human D1 Dopamine Receptor: Primary Screen for Agonists (AID 488981); note: potency is the fitted concentration of half-maximal effect
# In short: (§1)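 Calcium flux in an inducible, force-coupled HEK293 Trex D1 line (overnight at 30 C): agonist mode is the 180 s kinetic read after compound; potentiator mode is the following 180 s read after dopamine at EC20.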
# [15] = target: D(1A) dopamine receptor (Homo sapiens) (UniProt P21728); assay: HTS Assay for Allosteric Agonists of the Human D1 Dopamine Receptor: Primary Screen for Potentiators (AID 488982)
# In short: as §1
# [16] = target: D(1A) dopamine receptor (Homo sapiens) (UniProt P21728); assay: HTS Assay for Allosteric Agonists of the Human D1 Dopamine Receptor: Primary Screen for Antagonists (AID 488983);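 note: calcium flux response to an EC80 dopamine challenge measured with no-wash dye; nearly all actives have a fitted effect of over 65% in size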; note: potency is the fitted concentration of half-maximal effect
# In short: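 Calcium-flux read-out in inducible HEK293 T-REx cells expressing D1, dye-loaded 30–90 min at room temperature. Kinetic reads: 180 s after compound (agonist phase), then 180 s after an EC80 dopamine challenge.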
# [17] = Validation screen for small molecules that induce genotoxicity in human embryonic kidney (HEK293T) cells expressing luciferase-tagged ELG1 (AID 493106)
# In short: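 ELG1-luciferase reporter readout (ONE-Glo, 30 min, room temperature) after 16 hr compound treatment at 37 °C of HEK293T cells at 2,000 per well. Rising luminescence flags genotoxic stress.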
# [18] = Cytometry Cell-Based qHTS for Inhibitors of the mTORC1 Signaling Pathway in MEF cells (AID 2668);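 note: Tsc2-/- p53-/- mouse embryonic fibroblasts stably re-expressing wild-type Tsc2; percent cells positive for phospho-rpS6 Ser235/236 relative to propidium iodide stain; series mostly up to about 38 µM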
# In short: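 Pathway inhibition in WT Tsc2-rescued Tsc2-/-, p53-/- MEFs is measured as the Alexa-488 phospho-rpS6 to propidium iodide intensity ratio after 24 hrs of compound at 37 degree Celsius. PI-stained cell number gives viability.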
# [19] = Validation screen for small molecules that induce DNA re-replication in MCF 10A normal breast cells (AID 463097); note: nearly all actives have a fitted effect of over 60% in size
# In short: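 DNA re-replication was detected as a rise in nuclei with elevated Hoechst fluorescence after a 48 hr compound exposure of MCF 10A cells at 37 C.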
# [20] = target: Transient receptor potential cation channel subfamily V member 1 (Homo sapiens) (UniProt Q8NER1); assay: HTS Assay for Compounds that Act as Enhancers of the Vanilloid Receptor 1 (AID 488979)
# In short: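 Calcium influx kinetics via Fluo-8 (480/520 nm) in TRPV1-expressing cells, 2000/well cultured overnight at 35.5C. Compound-alone read 3 min (agonist phase), followed by EC20 capsaicin challenge for 2 min (enhancer phase).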
# Chain of M-phase phosphoprotein 8 (Homo sapiens) (Q99549 whole entry, looked up): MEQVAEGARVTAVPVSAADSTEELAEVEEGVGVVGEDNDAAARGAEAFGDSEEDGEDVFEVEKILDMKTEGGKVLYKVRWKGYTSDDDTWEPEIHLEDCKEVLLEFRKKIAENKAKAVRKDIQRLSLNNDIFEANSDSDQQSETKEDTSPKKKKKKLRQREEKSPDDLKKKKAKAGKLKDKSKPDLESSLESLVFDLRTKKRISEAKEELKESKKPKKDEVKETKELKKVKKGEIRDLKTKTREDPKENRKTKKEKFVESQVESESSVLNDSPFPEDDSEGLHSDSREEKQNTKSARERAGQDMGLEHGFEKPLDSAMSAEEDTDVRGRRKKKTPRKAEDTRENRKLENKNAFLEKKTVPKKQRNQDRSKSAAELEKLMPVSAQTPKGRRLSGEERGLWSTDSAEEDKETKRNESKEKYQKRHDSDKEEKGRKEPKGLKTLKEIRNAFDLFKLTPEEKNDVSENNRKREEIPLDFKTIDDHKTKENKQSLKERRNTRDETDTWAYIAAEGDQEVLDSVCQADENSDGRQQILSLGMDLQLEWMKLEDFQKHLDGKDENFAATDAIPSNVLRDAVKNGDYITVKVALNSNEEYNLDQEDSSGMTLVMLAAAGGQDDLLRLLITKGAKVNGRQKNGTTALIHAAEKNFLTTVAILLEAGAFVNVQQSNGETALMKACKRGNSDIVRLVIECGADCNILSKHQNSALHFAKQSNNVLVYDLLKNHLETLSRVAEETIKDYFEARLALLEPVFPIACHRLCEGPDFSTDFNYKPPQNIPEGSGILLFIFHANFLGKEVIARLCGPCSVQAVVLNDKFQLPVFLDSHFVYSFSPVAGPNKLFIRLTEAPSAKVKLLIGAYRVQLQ
# Chain of ATP-dependent 6-phosphofructokinase (Trypanosoma brucei brucei) (O15648 whole entry, looked up): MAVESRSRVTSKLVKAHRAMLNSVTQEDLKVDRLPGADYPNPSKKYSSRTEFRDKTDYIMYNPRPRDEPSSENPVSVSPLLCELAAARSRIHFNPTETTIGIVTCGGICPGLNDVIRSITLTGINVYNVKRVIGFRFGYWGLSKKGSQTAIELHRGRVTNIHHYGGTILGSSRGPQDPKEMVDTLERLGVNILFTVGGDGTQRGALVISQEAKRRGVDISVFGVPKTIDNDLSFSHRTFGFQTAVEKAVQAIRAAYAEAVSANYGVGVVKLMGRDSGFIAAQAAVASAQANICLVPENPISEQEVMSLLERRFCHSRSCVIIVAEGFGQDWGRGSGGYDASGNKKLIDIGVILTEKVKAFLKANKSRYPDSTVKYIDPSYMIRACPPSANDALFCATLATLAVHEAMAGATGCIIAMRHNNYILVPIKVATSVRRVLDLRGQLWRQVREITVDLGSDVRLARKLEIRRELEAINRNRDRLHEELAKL
# Chain of D(1A) dopamine receptor (Homo sapiens) (P21728 whole entry, looked up): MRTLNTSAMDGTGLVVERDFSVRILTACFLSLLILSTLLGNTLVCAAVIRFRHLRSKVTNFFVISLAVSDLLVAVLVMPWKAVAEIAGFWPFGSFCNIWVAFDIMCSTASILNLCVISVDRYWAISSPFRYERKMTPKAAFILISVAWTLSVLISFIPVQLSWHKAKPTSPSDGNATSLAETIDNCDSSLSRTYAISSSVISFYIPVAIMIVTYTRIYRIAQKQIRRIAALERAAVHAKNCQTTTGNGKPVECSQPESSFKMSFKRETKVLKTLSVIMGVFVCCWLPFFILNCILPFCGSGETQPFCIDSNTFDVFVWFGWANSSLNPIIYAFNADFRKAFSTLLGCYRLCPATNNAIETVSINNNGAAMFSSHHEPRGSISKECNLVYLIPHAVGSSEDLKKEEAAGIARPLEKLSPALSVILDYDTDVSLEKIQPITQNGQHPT
# Chain of Thioredoxin reductase 1, cytoplasmic (Rattus norvegicus) (O89049 whole entry, looked up): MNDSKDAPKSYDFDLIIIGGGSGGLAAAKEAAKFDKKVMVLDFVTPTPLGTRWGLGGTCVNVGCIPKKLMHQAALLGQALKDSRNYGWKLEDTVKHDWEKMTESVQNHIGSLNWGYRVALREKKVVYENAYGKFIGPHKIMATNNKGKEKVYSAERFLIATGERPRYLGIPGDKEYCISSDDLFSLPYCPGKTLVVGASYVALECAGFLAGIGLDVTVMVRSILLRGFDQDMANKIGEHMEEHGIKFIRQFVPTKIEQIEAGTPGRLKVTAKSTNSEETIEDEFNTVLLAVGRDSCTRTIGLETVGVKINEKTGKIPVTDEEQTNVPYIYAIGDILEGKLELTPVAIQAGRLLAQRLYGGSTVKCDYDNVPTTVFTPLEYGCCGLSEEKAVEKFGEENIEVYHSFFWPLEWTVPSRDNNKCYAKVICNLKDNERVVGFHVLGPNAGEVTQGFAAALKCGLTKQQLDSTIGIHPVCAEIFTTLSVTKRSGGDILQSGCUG
# Chain of Beta-2 adrenergic receptor (Homo sapiens) (P07550 whole entry, looked up): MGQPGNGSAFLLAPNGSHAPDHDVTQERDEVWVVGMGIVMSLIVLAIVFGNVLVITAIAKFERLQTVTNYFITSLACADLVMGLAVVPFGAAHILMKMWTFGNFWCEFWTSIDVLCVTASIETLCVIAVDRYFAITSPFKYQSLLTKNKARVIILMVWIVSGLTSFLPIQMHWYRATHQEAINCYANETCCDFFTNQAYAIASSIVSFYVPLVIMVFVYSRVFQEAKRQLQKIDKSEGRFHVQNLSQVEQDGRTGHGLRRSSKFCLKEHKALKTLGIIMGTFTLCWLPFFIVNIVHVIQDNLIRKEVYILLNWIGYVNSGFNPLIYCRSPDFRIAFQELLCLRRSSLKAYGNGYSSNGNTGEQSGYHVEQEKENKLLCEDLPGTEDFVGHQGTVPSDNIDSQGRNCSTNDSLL
# Chain of Ubiquitin carboxyl-terminal hydrolase 2 (Homo sapiens) (O75604 whole entry, looked up): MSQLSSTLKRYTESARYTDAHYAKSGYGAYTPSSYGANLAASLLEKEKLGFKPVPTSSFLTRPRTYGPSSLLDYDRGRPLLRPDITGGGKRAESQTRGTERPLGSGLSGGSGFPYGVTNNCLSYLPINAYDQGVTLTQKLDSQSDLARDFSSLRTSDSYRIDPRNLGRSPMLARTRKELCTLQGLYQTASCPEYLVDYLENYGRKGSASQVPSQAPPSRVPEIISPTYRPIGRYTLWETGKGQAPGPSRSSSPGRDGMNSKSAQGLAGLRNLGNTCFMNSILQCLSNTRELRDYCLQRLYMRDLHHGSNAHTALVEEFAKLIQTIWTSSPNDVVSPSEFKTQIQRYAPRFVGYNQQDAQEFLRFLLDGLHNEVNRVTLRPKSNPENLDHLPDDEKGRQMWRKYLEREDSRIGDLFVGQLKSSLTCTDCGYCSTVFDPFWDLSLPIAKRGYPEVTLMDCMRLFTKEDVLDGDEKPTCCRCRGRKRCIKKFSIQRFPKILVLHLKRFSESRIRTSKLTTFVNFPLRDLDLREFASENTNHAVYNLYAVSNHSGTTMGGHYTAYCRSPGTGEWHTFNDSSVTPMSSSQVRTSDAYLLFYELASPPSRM
# Chain of DNA polymerase III PolC-type (Bacillus subtilis (strain 168)) (P13267 whole entry, looked up): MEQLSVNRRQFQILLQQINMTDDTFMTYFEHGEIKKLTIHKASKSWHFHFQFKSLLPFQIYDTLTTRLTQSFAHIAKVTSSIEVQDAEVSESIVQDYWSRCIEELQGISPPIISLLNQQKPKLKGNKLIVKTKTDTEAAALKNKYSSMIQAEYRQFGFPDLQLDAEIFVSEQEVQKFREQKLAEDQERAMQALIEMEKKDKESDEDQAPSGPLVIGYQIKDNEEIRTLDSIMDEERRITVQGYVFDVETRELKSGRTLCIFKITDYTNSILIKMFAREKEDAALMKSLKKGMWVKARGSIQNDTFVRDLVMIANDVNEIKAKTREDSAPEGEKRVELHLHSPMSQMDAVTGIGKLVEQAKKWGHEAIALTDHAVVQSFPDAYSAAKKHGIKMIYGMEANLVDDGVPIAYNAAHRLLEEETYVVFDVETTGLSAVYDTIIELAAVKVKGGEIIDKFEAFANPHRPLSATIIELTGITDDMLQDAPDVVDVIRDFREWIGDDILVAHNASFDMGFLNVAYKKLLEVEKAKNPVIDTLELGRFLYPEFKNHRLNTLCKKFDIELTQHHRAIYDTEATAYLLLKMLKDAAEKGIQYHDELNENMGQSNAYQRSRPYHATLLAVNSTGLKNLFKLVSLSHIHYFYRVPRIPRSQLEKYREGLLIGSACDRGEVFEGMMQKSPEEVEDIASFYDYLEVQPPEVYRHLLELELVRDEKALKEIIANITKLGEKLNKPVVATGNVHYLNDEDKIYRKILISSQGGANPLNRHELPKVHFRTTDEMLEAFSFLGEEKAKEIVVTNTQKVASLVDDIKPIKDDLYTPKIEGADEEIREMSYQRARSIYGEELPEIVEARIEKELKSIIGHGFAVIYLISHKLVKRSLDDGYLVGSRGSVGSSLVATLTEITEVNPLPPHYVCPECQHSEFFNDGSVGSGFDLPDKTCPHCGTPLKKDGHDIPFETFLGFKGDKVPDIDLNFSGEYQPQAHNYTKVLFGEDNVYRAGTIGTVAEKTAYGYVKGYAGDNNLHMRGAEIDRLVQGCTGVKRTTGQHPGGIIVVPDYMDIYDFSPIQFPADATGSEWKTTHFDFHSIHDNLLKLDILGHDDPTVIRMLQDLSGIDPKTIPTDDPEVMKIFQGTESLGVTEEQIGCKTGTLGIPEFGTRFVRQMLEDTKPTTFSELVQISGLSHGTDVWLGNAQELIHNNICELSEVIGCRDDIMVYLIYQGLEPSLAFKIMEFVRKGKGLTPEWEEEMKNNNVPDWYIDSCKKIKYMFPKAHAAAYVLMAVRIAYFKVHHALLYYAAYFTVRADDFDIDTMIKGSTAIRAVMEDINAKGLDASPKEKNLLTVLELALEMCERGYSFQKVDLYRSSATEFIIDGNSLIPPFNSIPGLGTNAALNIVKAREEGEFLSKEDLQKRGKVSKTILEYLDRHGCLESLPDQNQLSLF
# Chain of Chromobox protein homolog 1 (Homo sapiens) (P83916 whole entry, looked up): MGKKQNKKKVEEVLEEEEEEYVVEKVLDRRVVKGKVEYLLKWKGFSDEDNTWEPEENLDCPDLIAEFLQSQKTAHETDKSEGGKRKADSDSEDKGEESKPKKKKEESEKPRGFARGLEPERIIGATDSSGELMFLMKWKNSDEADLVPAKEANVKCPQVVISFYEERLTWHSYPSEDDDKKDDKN
structure (smiles),measurement,setting,value
COC1C(OC(=O)/C=C/C=C/C=C/C=C/C(=O)O)CCC2(CO2)C1C1(C)OC1CC=C(C)C (stereo not drawn),outcome,[1],inactive
C=CCNC1=C2C[C@@H](C)C[C@H](OC)[C@H](O)[C@@H](C)/C=C(\C)[C@H](OC(N)=O)[C@@H](OC)/C=C\C=C(/C)C(=O)NC(=CC1=O)C2=O,outcome,[1],inactive
CCCOc1ccc2nc(NC(=O)OC)sc2c1,outcome,[1],inactive
CN[C@H]1CC[C@@H](c2ccc(Cl)c(Cl)c2)c2ccccc21,outcome,[2],inactive
same,outcome,[3],inactive
same,outcome,[4],inactive
same,outcome,[5],inactive
same,outcome,[6],inactive
same,outcome,[7],inactive
same,outcome,[8],inactive
same,outcome,[9],inactive
same,outcome,[10],inactive
same,outcome,[11],inactive
same,outcome,[12],inactive
same,outcome,[13],inactive
same,Potency,[14],11.2 µM (active)
same,outcome,[15],inactive
same,Potency,[16],10 µM (active)
same,outcome,[1],inactive
same,outcome,[17],inactive
NCCCC(=O)O,outcome,[18],inactive
same,outcome,[19],inactive
same,outcome,[2],inactive
same,outcome,[3],inactive
same,outcome,[4],inactive
same,outcome,[5],inactive
same,outcome,[6],inactive
same,outcome,[7],inactive
same,outcome,[8],inactive
same,outcome,[9],inactive
same,outcome,[10],inactive
same,outcome,[11],inactive
same,outcome,[12],inactive
same,outcome,[20],inactive
same,outcome,[13],inactive
same,Potency,[14],inactive
same,Potency,[16],inactive
same,outcome,[17],inactive
